Laboratory results from PubChem BioAssay (NCI).
The panel holds about 83,000 compounds, 20% with a hit somewhere; the sample as a whole holds those more often.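 Method: cells in 96-well plates; compound added at one concentration; 48 h incubation; percent growth measured; values under 10 scored active.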 Unmarked numbers belong to inactive results. The source made the active and inactive calls.

Key:
Test in all cases: NCI-60 one-dose screen, 48 h (100 = growth as untreated, 0 = no growth, -100 = all killed)
Conditions in all cases: 10 µM unless noted
DU-145 prostate = system: DU-145 prostate
K-562 leukemia = system: K-562 leukemia
MALME-3M melanoma = system: MALME-3M melanoma
MDA-MB-231 breast = system: MDA-MB-231 breast
RXF 393 renal = system: RXF 393 renal
SF-268 CNS = system: SF-268 CNS
SF-295 CNS = system: SF-295 CNS
SF-539 CNS = system: SF-539 CNS
UACC-257 melanoma = system: UACC-257 melanoma
M14 melanoma = system: M14 melanoma
HCT-15 colon = system: HCT-15 colon
HT29 colon = system: HT29 colon
SNB-75 CNS = system: SNB-75 CNS
SNB-19 CNS = system: SNB-19 CNS
U251 CNS = system: U251 CNS
PC-3 prostate = system: PC-3 prostate
SK-MEL-5 melanoma = system: SK-MEL-5 melanoma
UACC-62 melanoma = system: UACC-62 melanoma
LOX IMVI melanoma = system: LOX IMVI melanoma
SK-MEL-28 melanoma = system: SK-MEL-28 melanoma

SMILES	growth (DU-145 prostate)	growth (K-562 leukemia)	growth (MALME-3M melanoma)	growth (MDA-MB-231 breast)	growth (RXF 393 renal)	growth (SF-268 CNS)	growth (SF-295 CNS)	growth (SF-539 CNS)	growth (UACC-257 melanoma)	growth (M14 melanoma)	growth (HCT-15 colon)	growth (HT29 colon)	growth (SNB-75 CNS)	growth (SNB-19 CNS)	growth (U251 CNS)	growth (PC-3 prostate)	growth (SK-MEL-5 melanoma)	growth (UACC-62 melanoma)	growth (LOX IMVI melanoma)	growth (SK-MEL-28 melanoma)
CNCCCn1c2c(c3ccc(F)cc3c1=O)C(=O)c1cc(OC)cnc1-2	0.683% (active)	1.41% (active)	-56.6% (active)	11.7%	-78.8% (active)	4.62% (active)	-15.3% (active)	-24.7% (active)	-16.5% (active)	-10.8% (active)	-3.12% (active)	-20.9% (active)	-23.4% (active)	11.9%	-25.8% (active)	6.67% (active)	-97.3% (active)	-33.4% (active)	-70.7% (active)	9.85% (active)
O=CN1N=C(c2ccc(Cl)cc2)CC1c1cccc(Nc2ccnc3cc(Cl)ccc23)c1 (stereo not given)	14%	3.74% (active)	8.98% (active)	30.6%	-0.443% (active)	36.7%	-10.4% (active)	-25.9% (active)	12.1%	16.2%	16.9%	3.98% (active)	1.24% (active)	43.3%	13%	12.8%	-63.2% (active)	30.3%	11.3%	39.3%
CC(=O)N1N=C(c2ccc3c(c2)OCO3)CC1c1c(C)nn(-c2ccccc2)c1N(C)Cc1ccccc1 (stereo not given)	94.6%	56.5%	84.8%	81%	79.2%	74.4%	68.9%	94.5%	56.7%	77.2%	79.2%	49.8%	78.7%	64.8%	72.3%	34.3%	79.8%	49.5%	86.5%	93.3%
CC(=O)N1N=C(c2ccc(Cl)cc2)CC1c1c(C)nn(-c2ccccc2)c1N(C)Cc1ccccc1 (stereo not given)	94.5%	61.9%	83.1%	81.1%	72.7%	77.8%	82.7%	93.8%	50.4%	79.9%	71%	58.5%	80.3%	64.4%	68.6%	39.3%	70.3%	51%	84.1%	88.1%
CCOc1cc(/C=C/C(=O)C(C(=O)/C=C/c2ccc(OC(=O)CNc3nc4ccccc4[nH]3)c(OCC)c2)C(=O)CNc2nc3ccccc3[nH]2)ccc1OC(=O)CNc1nc2ccccc2[nH]1	-24.8% (active)	-26.2% (active)	-35.1% (active)	-16.3% (active)	-71.4% (active)	8.48% (active)	-20.4% (active)	-33.4% (active)	21.1%	-6.17% (active)	-41% (active)	-100% (active)	-18.1% (active)	25.1%	-61.5% (active)	3.12% (active)	-86.6% (active)	-61.4% (active)	-98.5% (active)	-29.6% (active)
OCc1n(Cc2ccc3ccccc3c2)cc[n+]1Cc1ccc2ccccc2c1	84.7%	22.7%	38.1%	51.4%	57.3%	60.7%	79.2%	68.3%	18.3%	41.7%	100%	36.6%	34.8%	44.5%	60%	37.8%	-28% (active)	12.8%	45.4%	24.9%
OCCCc1n(Cc2ccc3ccccc3c2)c2ccccc2[n+]1Cc1ccc2ccccc2c1	48.1%	9.14% (active)	-11.2% (active)	-17.7% (active)	14.6%	22.5%	32.8%	18.1%	-14.1% (active)	3% (active)	86.4%	6.48% (active)	19.8%	3.3% (active)	13.6%	22.9%	-97.8% (active)	-48.2% (active)	-41.9% (active)	-28% (active)
CSc1nc(N)c2c(n1)N(C)C=NS2(=O)=O	122%	116%	110%	108%	116%	107%	105%	107%	114%	106%	103%	124%	93.3%	107%	103%	94.7%	104%	97.4%	98.3%	122%
